# Only some compounds are listed: those with a hit (about 5.4% of all), similar ones and a draw of the others.
# PfM18AAP inh = blocks P. falciparum M18 aspartyl aminopeptidase; recombinant PfM18AAP, H-Glu-NHMec fluorogenic cleavage; inhibition, % at 7.35 µM; 1.2% of 290,000 active;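 active means inhibition above the campaign mean inhibition over all tested compounds plus 3 SD, cut at about 28% in these data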
# beta cell repl = MIN6 beta-cell proliferation induction; MIN6 cells proliferation, ATPlite luminescence, 48 h; cells starved in 0.2% serum; 100% = growth in 10% serum; proliferation, % at 10 µM; 0.29% of 330,000 active; AID 2380;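 active means compounds whose signal lies at least 3.5 SD above the mean of all wells on their plate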
# GASC-1 inh = blocks human GASC-1 demethylase activity. GST-JMJD2C(1-420) H3K9me3 demethylation, DELFIA europium. inhibition, % at 2.35 µM. 0.069% of 330,000 active;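 active means more than half of a compound's replicate wells show inhibition beyond 50%, single wells judged on their own value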;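 further: signal counts dimethyl H3K9 product captured on neutravidin plate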
# Target sequence (Q9H3R0 1-420 limits assumed): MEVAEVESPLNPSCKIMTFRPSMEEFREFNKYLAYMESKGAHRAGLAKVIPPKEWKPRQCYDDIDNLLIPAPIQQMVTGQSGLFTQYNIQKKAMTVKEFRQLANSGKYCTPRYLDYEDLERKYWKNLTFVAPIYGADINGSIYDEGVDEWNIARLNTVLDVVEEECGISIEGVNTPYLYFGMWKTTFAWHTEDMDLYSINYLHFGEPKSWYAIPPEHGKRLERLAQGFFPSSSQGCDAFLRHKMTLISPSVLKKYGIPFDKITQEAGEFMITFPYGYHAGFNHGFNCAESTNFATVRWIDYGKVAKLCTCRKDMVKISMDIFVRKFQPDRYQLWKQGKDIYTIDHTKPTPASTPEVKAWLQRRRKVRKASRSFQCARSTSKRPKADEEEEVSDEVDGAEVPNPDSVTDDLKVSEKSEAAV
# SMARCA2 activ = activators of SMARCA2 function | activation, % at 9.1 µM | MG213 cells, MMTV-luciferase reporter, dexamethasone, overnight | 1% of 370,000 active | AID 652017; in the data active means activation above about 7.8%
# Granule exo inh = lytic granule exocytosis inhibition; TALL-104 LAMP-1 surface exposure, flow cytometry; cells stimulated with thapsigargin and PMA; inhibition, % at 10 µM; 0.66% of 360,000 active; AID 651702;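 active means inhibition above about 55%, limit read from the data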
# ALR inh = inhibitors of human sulfhydryl oxidase ALR | P55789 | purified ALR, DTT oxidation, H2O2 HRP-luminol luminescence | inhibition, % (no concentration beside the values) | 3.8% of 290,000 active;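 active means mean replicate inhibition above about 79%, with every replicate also reaching it, limit read from the data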
# SMARCA2 conf = SMARCA2 activation, confirmation screen; 30% of 3,500 active; MG213 cells, MMTV-luciferase with dexamethasone, luminescence, overnight; MG213 cells expressing E1A, Rb sequestered; DMSO wells 0%, reference activator 100%; activation, % at 9.1 µM; shares compounds with SMARCA2 activ; AID 652260;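 active means activation above its plate's cutoff, the mean activation of tested wells plus 3 SD, cut at about 7.9% in these data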
# VP16 Luc act = activates GAL4-VP16 luciferase, flagging SMARCA2 activator hits. shares compounds with SMARCA2 activ. HEK293 GAL4-VP16 pG5luc reporter, luciferase luminescence; scaled: DMSO wells 0%, SAHA wells 100%. activation, % at 9.1 µM. 41% of 3,500 active. AID 686939;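 active means activation above the solvent-only control well mean plus 3 SD, averaged across control plates, cut at about 5.2% in these data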
# A number is an active result; n = inactive; x = no result shown.
SMILES,PfM18AAP inh,beta cell repl,GASC-1 inh,SMARCA2 activ,Granule exo inh,ALR inh,SMARCA2 conf,VP16 Luc act
CCC(=O)NC1=C(Nc2ccc(N)cc2)C(=O)c2ccccc2C1=O,n,n,n,9.0,n,n,n,11
Clc1ccc(SCc2cn3ccsc3n2)cc1,n,n,n,n,n,n,x,x
Cc1ccccc1C1c2[nH]c3ccccc3c2CCN1C(=O)c1ccc(=O)n(C)n1 (stereo unspecified),n,n,n,9.6,n,n,n,n
O=C(Nc1ccc(Cl)cc1)Nn1cnc2ccccc2c1=O,n,n,n,n,n,n,x,x
Cc1nn(CC(=O)NCc2ccccc2Cl)c(C)c1[N+](=O)[O-],n,n,n,n,n,n,x,x
O=C1NC[C@H](CCCCN2C[C@H](Cc3ccc(O)cc3)N(CCc3ccc(O)cc3)C(=O)C2=O)N(CC2CCCCC2)C1=O,x,x,x,8.5,n,x,n,n
Cc1cc(/C=C(\C#N)c2nnc(N3CCOCC3)n2-c2ccccc2)c(C)n1-c1ccccc1,n,n,n,x,x,n,x,x
COC(=O)c1cccc(N2C(=O)C[C@](Sc3ccc(C)cc3)(C(=O)OC)[C@H]2c2ccccc2)c1,x,x,x,n,n,x,x,x
COc1ccc(S[C@]2(C(=O)N3CCOCC3)CC(=O)N(S(=O)(=O)c3ccc(F)cc3)[C@@H]2c2ccc(OC)cc2)cc1,x,x,x,n,x,x,x,x
COc1ccc(CCNC(=O)Cc2cc(OC)c(OC)cc2Br)cc1OC,n,n,n,n,n,n,x,x
Cc1occc1-c1nnc(SCC(=O)N2CCN(c3ncccn3)CC2)n1-c1ccccc1,x,x,x,n,x,x,x,x
O=C(Nc1nc2ccsc2c(=O)s1)c1ccco1,n,n,n,13.5,n,n,10.0,6.4
COc1ccc(-c2cc(COc3ccccc3)on2)cc1,n,n,n,8.4,n,n,n,7.2
COc1ccc(N2CC(C(=O)Nc3ccc(S(=O)(=O)Nc4nc(C)cc(C)n4)cc3)CC2=O)cc1 (stereo unspecified),n,n,n,9.4,n,n,n,n
CC1Cc2ccccc2N1S(=O)(=O)c1cccc(C(=O)c2nccn2C)c1 (stereo unspecified),n,n,n,8.6,n,n,n,n
CN1C(=O)c2cc(NC(=O)Nc3ccccc3)ccc2OC[C@H]2O[C@@H](CC(=O)NCC(F)(F)F)CC[C@@H]21,x,x,x,n,x,x,x,x
c1ccc2c(c1)C1=NCCN1c1ccccc1-2,x,x,x,24,n,x,371,n
F[B-](F)(F)COCc1ccccc1Br,x,x,x,n,n,x,x,x
O=S1(=O)CC(N2CCC(c3ccccc3)CC2)CN1Cc1ccc(F)cc1 (stereo unspecified),x,x,x,n,n,x,x,x
O=C(CN1C(=O)CSC1=O)Nc1ccccc1N1CCOCC1,n,n,n,9.8,n,x,n,n
CCCCNS(=O)(=O)CC1NCc2cc(F)ccc21 (stereo unspecified),x,x,x,n,x,x,x,x
Cc1ccc(-n2ncc(N(C)C)c(Cl)c2=O)cc1,n,n,n,n,n,n,x,x
COc1ccc(NC(=O)c2ccc3[nH]c(C)c(C)c3c2)cc1,n,n,n,18,n,n,9.5,n
Cc1nc(SC(C(N)=O)c2ccccc2)c(C#N)c(C)c1C (stereo unspecified),n,n,n,8.3,n,n,n,n
O=C(NC(=S)Nc1ccccc1)c1ccc(Br)o1,n,n,n,9.3,n,n,13,6.2
SMILES,PfM18AAP inh,beta cell repl,GASC-1 inh,SMARCA2 activ,Granule exo inh,ALR inh,SMARCA2 conf,VP16 Luc act
CC(=O)c1cccc(Nc2cc(C)nc3ccc(C)cc23)c1,n,n,n,11,n,n,n,n
O=C(CCn1nnc(-c2cccs2)n1)N1CCCC1,x,x,x,n,x,x,x,x
CCCCCCCCCCCCN1[C@@H](CC(=O)OC)c2cc(C(F)(F)F)ccc2S1(=O)=O,x,n,n,n,n,n,x,x
Oc1cccc(Nc2ncnc3ccccc23)c1,n,n,n,8.1,n,n,n,n
O=C(CSC1CCc2ccccc21)NNC(=O)Nc1ccc(Cl)cc1 (stereo unspecified),x,x,x,n,x,x,x,x
Cc1cc(C)nc(NS(=O)(=O)c2ccc(NC(=O)C3CC(=O)N(c4ccccc4)C3)cc2)n1 (stereo unspecified),n,n,n,8.2,n,n,n,n
CCOC(=O)CC[C@@H]1CC[C@]2(CCCN(C(=O)c3ccno3)C2)O1,x,x,x,n,x,x,x,x
COc1ccc(C(=O)Nc2ccccc2C(=O)N/N=C/c2ccncc2)cc1OC,n,n,n,8.5,n,n,18,6.0
Cc1cc(C)nc(Nc2ccccc2Cl)n1,n,n,n,12,n,n,n,n
Cc1ccc(-c2noc(-c3ccoc3C)n2)cc1,n,n,n,10,n,n,8.2,10
CS(=O)(=O)N[C@@H]1C[C@@H]2O[C@@H](CO)CC[C@@H]2O[C@@H]1CCc1ccc(/C=C/c2ccccc2)cc1,x,x,x,n,x,x,x,x
